A selection: hits, their analogues and other compounds. The true share with any hit is near 1.1%.
BAP1 inh: inhibitors of BAP1 deubiquitinase, primary screen, biochemical, Ub-AMC fluorescence, kinetic. calls only at 20 µM. hit rate 0.48% among 72,000. Ubiquitin carboxyl-terminal hydrolase BAP1 (Homo sapiens), Q92560. AID 436, 2006. recombinant BAP1, Ub-AMC hydrolysis fluorescence kinetic; stronger effect = lower value;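 active = activity remaining at or below 50% of control, provided the compound also passes the data quality filters; inactive = the rest, including low values that fail the filters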;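 also: 100% = DMSO wells rate and 0% = substrate alone blank rate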
Cdc25B block: inhibitors of Cdc25B phosphatase catalytic domain, primary screen, biochemical, OMFP fluorescence; M-phase inducer phosphatase 2 (Homo sapiens), P30305; recombinant Cdc25B, OMFP fluorescence Ex485/Em525; inhibition, %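 (compounds tested at 10 µM final in the well)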; hit rate 0.1% among 65,000; in the data active = inhibition above about 50%
Hsp90 inh: tumor Hsp90 inhibitors, primary screen, cell lysate, fluorescence polarization, NCI-N417 lysate; Heat shock protein HSP 90-alpha (Homo sapiens), P07900; hit rate 0.35% among 64,000; AID 429, 2006; inhibition, % at 30 µM; Cy3B-geldanamycin FP displacement;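 active = inhibition above 50%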;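 also: 0% = tracer plus lysate wells and 100% = tracer alone without lysate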
HePTP inhibitor: inhibitors of human HePTP phosphatase, primary screen, biochemical, absorbance, leukemia target | inhibition, % at 20 µM | recombinant HePTP phosphatase activity, OD absorbance | Tyrosine-protein phosphatase non-receptor type 7 (Homo sapiens), P35236 | hit rate 0.64% among 110,000 | AID 521, 2006; in the data active = inhibition above about 50%;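 also: plate controls were vehicle for no effect and reference inhibitor for full effect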
DUSP1 inh: MKP-1 phosphatase inhibitors, primary screen, biochemical, in vitro | Dual specificity protein phosphatase 1 (Homo sapiens), P28562 | recombinant MKP-1, OMFP hydrolysis fluorescence | inhibition, %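 (compounds tested at a single concentration somewhere between 10 and 100 µM)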 | hit rate 0.15% among 65,000 | AID 374, 2006;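 active = inhibition above about 50%, limit read from the data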;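 also: 0% = DMSO max control wells and 100% = wells with enzyme stopped by NaOH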
Target sequence (P28562 whole entry, looked up): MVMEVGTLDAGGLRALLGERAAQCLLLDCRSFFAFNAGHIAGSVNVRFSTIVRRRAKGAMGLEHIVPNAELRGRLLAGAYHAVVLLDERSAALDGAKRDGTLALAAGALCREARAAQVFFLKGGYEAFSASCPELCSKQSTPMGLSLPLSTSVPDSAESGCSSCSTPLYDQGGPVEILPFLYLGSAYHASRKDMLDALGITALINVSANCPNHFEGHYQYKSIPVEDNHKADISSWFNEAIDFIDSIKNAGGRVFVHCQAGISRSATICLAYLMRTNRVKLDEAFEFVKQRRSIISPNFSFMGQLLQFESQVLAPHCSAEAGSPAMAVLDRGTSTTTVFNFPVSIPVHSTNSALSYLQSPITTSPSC
* = called active by the depositor; i = inactive; nt = not tested or not shown.

SMILES | BAP1 inh | Cdc25B block | Hsp90 inh | HePTP inhibitor | DUSP1 inh
CCOC(=O)c1c(C)[nH]c(N=Nc2cccc(OC)c2)c1C | nt | nt | nt | 103.3* | nt
CC(=O)Oc1ccc(C(=O)O)cc1OC(C)=O | i | 2.1 | 47.9 | 3.2 | 15.0
Cc1ccc(C)n1-c1cc(C(=O)O)ccc1O | nt | nt | nt | 103.2* | nt
CN(C)CCCN1C(=O)C(=O)/C(=C(/O)c2ccc(OCc3ccccc3)cc2)C1c1cccnc1 (stereo unspecified) | i | 2.1 | 77.6* | 5.8 | -8.7
CCOC(=O)c1c(C)[nH]c(N=Nc2ccc(C)cc2)c1C | nt | nt | nt | 4.5 | nt
CN1/C(=C/C(=O)Nc2ccccc2)c2ccccc2CC12CCCCC2 | nt | nt | nt | -2.9 | nt
O=c1c2c(nc3cc(-c4ccccc4)[nH]n13)CCS2 | nt | nt | nt | -0.8 | nt
CCOC(=O)C1=C(N)OC2=C(C(=O)CC(C)(C)C2)C1c1cccc(Br)c1 (stereo unspecified) | nt | nt | nt | 0.9 | nt
CCOC(=O)c1sc(NC(=O)COc2ccc(Cl)cc2Cl)c(C(=O)OCC)c1C | nt | nt | nt | -17.5 | nt
Nc1ccc(C(=O)O)c(O)c1 | i | -25.6 | -4.2 | 12.8 | -13.1
CCc1cccc(NC(=O)CCc2ccccc2)c1 | nt | nt | nt | -4.5 | nt
Cc1ccc(C)n1-c1cc(C(=O)O)cc(C(=O)O)c1 | i | nt | nt | 100.6* | nt
CC1=NN(c2ccccc2)C(=O)C1C=C1C(=O)NC(=S)NC1=O (stereo unspecified) | nt | nt | nt | 54.5* | nt
CC(C)CN1C(=O)NC(NC(=O)c2ccco2)(C(F)(F)F)C1=O (stereo unspecified) | i | 7.0 | 94.3* | 8.5 | 4.0
O=c1cc(-c2ccc([N+](=O)[O-])cc2)nc2cc(-c3cccc(Cl)c3)[nH]n12 | nt | nt | nt | 78.4* | nt
Cc1ccc(C)n1-c1ccc(C(=O)O)c(Cl)c1 | nt | nt | nt | 102.4* | nt
CCN1C(=O)C(=Cc2ccc(-c3cccc(C(=O)O)c3)o2)C(=O)N(CC)C1=S | nt | nt | nt | 15.3 | nt
N#C/C(=C(/O)CSc1nnc(Cc2cccs2)n1C1CCCCC1)c1nc2ccccc2[nH]1 | nt | -0.3 | nt | -1.5 | 51.6*
Cc1ccc(C(=O)O)cc1N1C(=O)C2C3C=CC(C3)C2C1=O (stereo unspecified) | nt | nt | nt | -1.6 | nt
CC(=O)Oc1cccc2c1C(=O)c1c(OC(C)=O)cc(C(=O)O)cc1C2=O | i | -18.7 | 101.8* | 4.3 | -4.7
O=C1NC(=S)N(c2cccc(Br)c2)C(=O)/C1=C/c1ccc(-c2cccc([N+](=O)[O-])c2)o1 | nt | nt | nt | 25.2 | nt
Cc1ccc(S(=O)(=O)Nc2cc(C(C(=O)OC(C)C)C(=O)C(F)(F)F)c(O)c3ccccc23)cc1 (stereo unspecified) | i | nt | nt | 4.3 | nt
O=C1NN(c2ccc(Cl)c(Cl)c2)C(=O)/C1=C/c1cccn1-c1ccc([N+](=O)[O-])cc1 | nt | nt | nt | 5.6 | nt
C=CCN1C(=O)/C(=C\c2ccc(-c3ccc(C(=O)O)cc3)o2)C(=O)NC1=S | nt | nt | nt | 102.3* | nt
O=C1NC(=S)N(c2cccc(Br)c2)C(=O)/C1=C/c1ccc(-c2ccc(C(=O)O)cc2)o1 | nt | nt | nt | 69.4* | nt
SMILES | BAP1 inh | Cdc25B block | Hsp90 inh | HePTP inhibitor | DUSP1 inh
O=C(Nc1cccc(F)c1)c1cccnc1N1CCOCC1 | i | 10.6 | -3.9 | 5.8 | -6.4
O=C(Nc1ccccc1)c1cccnc1N1CCOCC1 | i | 53.2* | 1.5 | -1.3 | 0.5
CC(C)Oc1ccc(C(=O)Nc2cccc(-c3nc4ccccc4[nH]3)c2)cc1 | i | nt | nt | nt | nt
CCCCNCCCCOc1c(C)cccc1C | nt | nt | nt | -8.3 | nt
CCOc1ccc(NC(=O)c2cccc(OC)c2)c([N+](=O)[O-])c1 | i | nt | nt | nt | nt
Fc1ccccc1OCCn1ccnc1 | nt | nt | nt | -12.1 | nt
CC(C)(C)c1cc(CCC(=O)NNC(=O)c2ccccc2)cc(C(C)(C)C)c1O | nt | nt | nt | 56.4* | nt
O=c1c2c(nc3cc(-c4ccc(Br)cc4)[nH]n13)CCS2 | nt | nt | nt | 51.6* | nt
COc1ccc(/C(N)=N/OC(=O)c2ccc(I)cc2)cc1 | nt | nt | nt | 10.4 | nt
CCOc1ccc(NC(=O)c2cc(OCC)c(OCC)c(OCC)c2)c([N+](=O)[O-])c1 | nt | nt | nt | 53.6* | nt
O=S(=O)(NC1CCc2ccccc21)c1ccc(S(=O)(=O)N2CCCC2)cc1 (stereo unspecified) | i | 2.3 | 92.4* | 5.1 | -12.6
O=C(CCc1ccccc1)NNC(=O)c1ccc(Cl)cc1Cl | nt | nt | nt | 10.6 | nt
Cc1ccc(C)n1-c1ccc(C(=O)O)c(O)c1 | nt | nt | nt | 103.1* | nt
CC(=O)NC1=NC(=O)/C(=C\c2ccc(I)o2)S1 | nt | nt | nt | 101.9* | nt
C=CCN1C(=O)/C(=C\c2ccc(-c3cccc(C(=O)O)c3)o2)C(=O)NC1=S | nt | nt | nt | 95.7* | nt
C=CCN1C(=O)/C(=C\c2ccc(-c3ccc(F)cc3)o2)C(=O)NC1=S | nt | nt | nt | 62.1* | nt
O=C1c2cccc3cccc(c23)C(=O)N1CCC(=O)n1cnc2ccccc21 | nt | nt | nt | 4.0 | nt
CCc1cccc(NC(=O)Cc2ccccc2)c1 | nt | nt | nt | 101.6* | nt
Cc1cc(Cl)ccc1NC(=O)c1cccc([N+](=O)[O-])c1C | nt | nt | nt | -0.5 | nt
CC1CCCCC1NS(=O)(=O)c1ccc(S(=O)(=O)N2CCCC2)cc1 (stereo unspecified) | i | -4.0 | -2.8 | -0.8 | 15.5
COc1cc2ccccc2cc1C(=O)Nc1ccc(F)cc1 | i | nt | nt | nt | nt
O=C(O)c1ccc(NC2=C(Cl)C(=O)N(c3cccc(Cl)c3)C2=O)cc1 | nt | nt | nt | 5.8 | nt
O=C1/C(=C\c2ccccc2F)SC(=S)N1CN1CCOCC1 | nt | nt | nt | 11.6 | nt
O=C(c1ccc(Br)o1)N1CCN(c2ccc([N+](=O)[O-])cc2)CC1 | nt | nt | nt | 102.7* | nt
O=C(NC(NC(=S)Nc1ccccc1)C(Cl)(Cl)Cl)c1ccccc1F (stereo unspecified) | nt | nt | nt | 4.2 | nt
SMILES | BAP1 inh | Cdc25B block | Hsp90 inh | HePTP inhibitor | DUSP1 inh
O=C(NC(NC(=S)Nc1ccc(Br)cc1)C(Cl)(Cl)Cl)c1ccccc1F (stereo unspecified) | nt | nt | nt | 103.0* | nt
O=C1NN(c2ccccc2)C(=O)/C1=C/c1cccn1-c1ccc([N+](=O)[O-])cc1 | nt | nt | nt | 102.8* | nt
CCOC(=O)C1=C(C)N(CCOC)C(=O)/C1=C\c1ccc(O)c(OCC)c1 | nt | nt | nt | -8.2 | nt
COc1ccc(C(=O)Nc2ccc(Cl)c(-c3nc4ccccc4s3)c2)cc1[N+](=O)[O-] | nt | nt | nt | 65.0* | nt
Cc1ccc(OCC(=O)Oc2ccc3c(c2)oc(=O)c2ccccc23)cc1 | i | nt | nt | nt | nt
O=C(Nc1nc2ccc3ccccc3c2s1)c1ccc(C(=O)c2ccccc2)cc1 | nt | nt | nt | 103.6* | nt

Source: PubChem BioAssay
